# Measured values reported in the supplement of paper PMC13380429.
# Values without a mark were called inactive.
# Test system: Vero E6 infected with SARS-CoV-2
# Assay: inhibition of SARS-CoV-2 cytopathic effect; higher = more antiviral protection, active = above 15
# Conditions: 1 nM; 48 h
row,SMILES,inhibition of SARS-CoV-2 cytopathic effect [%]
1,Oc1ccc2c3c1O[C@H]1[C@@H](O)CC[C@@]4(O)[C@@H](C2)N(CC2CCC2)CC[C@]314 [nalbuphine],2.57
2,O=C(O)[C@H](O)c1ccccc1 [mandelic-acid],-0.12
3,CSc1ccccc1OCC(O)CNC(C)C (centres undefined) [tiprenolol],-1.52
4,Nc1n[n+]([O-])c2ccccc2[n+]1[O-] [tirapazamine],-0.88
5,Cc1cccc(NC(=O)CN2CCC(c3ccccn3)CC2)c1,1.23
6,CC[N+](CC)(CC)CCC(O)(c1ccccc1)C1CCCCC1 (centres undefined) [tridihexethyl],-1.22
7,C=CC(=O)Nc1ccc2ncnc(Nc3ccc(OCc4cccc(F)c4)c(Cl)c3)c2c1,-1.9
8,CC(=O)N(C)c1cc(-c2ccnc3c(C(=O)c4cccs4)cnn23)ccc1F [lorediplon],0.42
9,CO/N=C(\C(=O)N[C@@H]1C(=O)N2C(C(=O)OCOC(=O)C(C)(C)C)=C(/C=C\c3scnc3C)CS[C@H]12)c1csc(N)n1 [cefditoren-pivoxil],-0.67
10,O=C(CC12CC3CC(CC(C3)C1)C2)Nc1cccc2nc(NCCNCCO)ccc12,3.46
11,Nc1[nH]cnc2ncnc1-2 [adenine],1.26
12,COc1ccc2cccc(N3CCN(CCNC(=O)c4ccc(F)cc4)CC3)c2c1,-1.86
13,CC(C)(C)NC[C@H](O)c1ccc(O)cc1Cl [meluadrine],-1.16
14,CCOc1ccc2nc3cc(N)ccc3c(N)c2c1 [ethacridine-lactate-monohydrate],-0.84
15,COC(=O)CCc1ccc(OCC(O)CNC(C)C)cc1 (centres undefined) [esmolol],0.17
16,Cc1c(NC(=O)c2cc3c(s2)CCCC3)cccc1-c1cn(C)c(=O)c(Nc2ccc(C3C(=O)N(C)CCN3C)cc2)n1 (stereo in doubt),2.73
17,C[C@@H]1CN(Cc2ccc(F)cc2)[C@@H](C)CN1C(=O)c1cc2c(C(=O)C(=O)N(C)C)cn(C)c2cc1Cl [talmapimod],-1.36
18,Cc1cc2sc(NC(=O)Cc3ccccc3)nc2cc1Cl,2.05
19,NC(=O)[C@@H](CC1CC1)[C@@H](CCC(F)(F)F)C(=O)N[C@H]1N=C(c2ccccc2)c2cccc(F)c2NC1=O,-0.36
20,CS(=O)(=O)Oc1ccc2c(NC(N)=O)c(C(=O)c3ccc(Cl)cc3Cl)oc2c1 [lirimilast],-4.96

row,SMILES,inhibition of SARS-CoV-2 cytopathic effect [%]
1,NC(=O)c1cccc(N)c1 [3-amino-benzamide],-2.7
2,Fc1ccc(C(c2ccc(F)cc2)N2CCN(C/C=C/c3ccccc3)CC2)cc1 [flunarizine],-1.77
3,CC(C)NCC(O)COc1cccc2[nH]ccc12 (centres undefined) [pindolol],-3.04
4,CN1C/C=C/CCOc2cccc(c2)-c2ccnc(n2)Nc2cccc(c2)C1,5.51
5,CCC[C@H](N[C@@H](C)C(=O)N1[C@H](C(=O)O)C[C@@H]2CCCC[C@@H]21)C(=O)OCC [perindopril],-0.73
6,O=C1[C@H]2CCCC[C@H]2C(=O)N1CCCCN1CCN(c2nsc3ccccc23)CC1 [perospirone],-1.38
7,Nc1nc(=O)c2c([nH]1)NCC(CNc1ccc(C(=O)N[C@@H](CCC(=O)O)C(=O)O)cc1)N2C=O (some centres undefined) [leucovorin],-3.4
8,N[C@H](CO)C(=O)O [D-serine],-1.38
9,CC(C)[C@H](N)C(=O)OCCOCn1cnc2c(=O)nc(N)[nH]c21 [valaciclovir],0.01
10,NCC1OC(C23CC4CC(CC(C4)C2)C3)Cc2c1ccc(O)c2O (centres undefined),0.67
11,C#CCN(C)[C@H](C)Cc1ccccc1 [selegiline],0.68
12,O=C(Nc1nc(-c2cc(Cl)cs2)c(N2CCN(C3CCCCC3)CC2)s1)c1cnc(N2CCC(C(=O)O)CC2)c(Cl)c1 [avatrombopag],2.06
13,CC(=C(CCO)SSCC1CCCO1)N(C=O)Cc1cnc(C)nc1N (stereo in doubt) [fursultiamine],2.52
14,O=c1[nH]c2ccccc2n1C1CCN(CCOc2ccccc2)CC1 [oxiperomide],-1.51
15,Cc1coc2c1C(=O)C(=O)c1c-2ccc2c1CCCC2(C)C [tanshinone-IIA],-0.65
16,CNC(=O)Oc1cccc2ccccc12 [carbaril],-0.49
17,CC(=O)NO [acetohydroxamic-acid],4.31
18,COc1cc(OC)c(C(=O)CCCCN2CCC3(CC2)NC(=O)NC3=O)cc1NS(=O)(=O)c1ccc(C(F)(F)F)cc1,0.4
19,Nc1nc(O)c2nc(Br)n([C@@H]3O[C@@H]4COP(=O)(O)O[C@H]4[C@H]3O)c2n1 [8-bromo-cGMP],0.61
